Experimental data from PubChem BioAssay AID1490 (National Center for Advancing Translational Sciences (NCATS), 2009).
About 11,000 (3.5%) of roughly 310,000 compounds were called active. Roughly 4% stayed inconclusive and do not appear here. What follows is part of a selection rich in actives, with near analogues and random picks from the rest. A number with no mark means an inactive call. Calls come from the whole dose curve; as a rule, active = well fitted inhibition curve with a large enough effect; inconclusive = small, poorly fitted or top-dose-only effect, or another doubt; inactive = no such curve, though single readings can be large or run the other way. Non-standard residues stand in square brackets, D forms with d. Residues, ends and D or L forms follow the SMILES beside them. *: point of attachment. PhAc = O=C(Cc1ccccc1)*

These compounds were tested against 4'-phosphopantetheinyl transferase ffp (Bacillus subtilis) (UniProt Q9F4F7) (assay: qHTS Assay for Inhibitors of Bacillus subtilis Sfp phosphopantetheinyl transferase (PPTase)). Conditions: Biochemical Sfp PPTase activity.
Method in brief: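 Fluorescence-quenching assay: 15 nM Sfp-PPTase preincubated 15 min at room temperature with compound, then 5 uM rhodamine-CoA and 12.5 uM BHQ-2-labelled YbbR peptide added. Fluorescence (ex 525/em 598 nm) read at start and after 30 min; difference gives rate.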
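Note: the enzyme is Sfp with the accession as filed and its product quenches rhodamine fluorescence.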
Potency is the fitted concentration of half-maximal effect.
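Throughout, for largest response in the series, negative = inhibition: 0% = enzyme reaction without inhibitor and -100% = no enzyme wells.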

Point of comparison: `COc1ccc2[nH]cc(CCNc3ncnc4ccc(-c5ccc(C(=O)N(C)C)cc5)cc34)c2c1`, largest response in the series, negative = inhibition -5.41%. Against it:
- CCCn1nc(NC(=O)C(C)C)c2cc3cc(OC)ccc3nc21 — higher, 4.66%
- CC(O)COc1ccccc1 (stereo not drawn) — higher, 12.6%
- COc1ccc(N(CC(=O)NCc2ccc(F)cc2)C(=O)CCC(=O)Nc2nccs2)cc1 — lower, -11.5%
- O=C1CCC(=O)N(c2ccccc2)N1 — higher, -3.33%
- CN(CCC(=O)Nc1cc(S(=O)(=O)N(C)C)ccc1Cl)CC(=O)Nc1ccc(F)cc1 — higher, 13.5%
- Cn1c(N)c(C(=O)COC(=O)c2cc(C(F)(F)F)nc3c(C(F)(F)F)cccc23)c(=O)n(C)c1=O — higher, 13.8%
- N#C/C(=C/c1ccc(N2CCCCC2)o1)C(=O)NCCc1c[nH]c2ccccc12 — lower, -16.2%
- N#C/C(=C\c1ccc(N2CCOCC2)o1)C(=O)N1CCOCC1 — lower, -13.7%
- CCCCC[C@H]1CN(C2CCCCC2)C(=O)[C@@H]1CC(=O)NCc1ccc(OC)cc1 — higher, -4.46%
- O=C(Nc1ccccc1N1CCN(C(=O)c2ccccc2)CC1)c1ccco1 — higher, 14.1%
- CC(C)[C@@H](NC(=O)OC(C)(C)C)C(=O)NCC1CCC(C(=O)N[C@@H](Cc2ccccc2)C(=O)O)CC1 (stereo partly drawn) — higher, 6.54%
- O=C(O)CCCCCCCCc1cn(CN2C(=O)c3ccccc3C2=O)nn1 — lower, -11%
- Cc1ccc(NS(=O)(=O)c2ccc(C)c(NC(=O)COc3ccc4ccccc4c3)c2)c(C)c1 — lower, -28.6%
- Cc1cccc(COc2ccccc2/C=N/Nc2ccc([N+](=O)[O-])cc2)c1 — higher, 24.5%
- N#Cc1ccc(/C=C2\CCn3c2nc2cc(C(=O)O)ccc2c3=O)cc1 — higher, 31.1%
- N#Cc1cccc(-c2ccc3ncnc(NCc4cccs4)c3c2)c1 — lower, -14.8%
- O=C(Cc1ccccc1Cl)N1CCOCC1 — higher, 17%
- COC(=O)[C@@]1(Cc2ccc(F)cc2)[C@H]2c3cc(C(=O)N(C)C)n(CCc4c[nH]c5ccc(OC)cc45)c3C[C@H]2CN1C(=O)c1ccccc1 — higher, 0.76%
- O=C(NCc1ccc(Cl)cc1)c1cc(=O)nc2sc(-c3ccccc3)nn12 — higher, 1.8%
- O=C(NCc1ccc(Cl)cc1)NCc1ccc(Cl)cc1 — higher, -3.32%
- Cc1c(C(=O)NCCN(C)C)oc2ccc(S(=O)(=O)N3CCCC3)cc12 — higher, 18.9%
- Fc1cc(F)c2nc(Nc3nc4c(F)cccc4s3)sc2c1 — higher, -0.873%
- NC(=O)c1c(NC(=O)c2ccccc2)sc2c1CCCC2 — higher, 4.07%
- COc1ccc(N2CCN(S(=O)(=O)c3cc(Br)cnc3N)CC2)cc1 — higher, 7.84%
- C=CCc1c(C)nc2cc(-c3ccccc3)[nH]n2c1=O — higher, 7.41%
- Cc1nc2c(-c3ccc(F)cc3)c(C)nn2c(C)c1CCC(=O)NCc1ccco1 — higher, -2.36%
- COc1cc(OC)cc(-c2nc3nc(C)c(CCC(=O)NCc4ccco4)c(C)n3n2)c1 — higher, 8.97%
- CC(C)C(=O)Nc1nnc(SCC(=O)N2C(C)CCCC2C)s1 (stereo not drawn) — lower, -17.7%
- O=S(=O)(c1cc(Cl)ccc1Cl)N1CCN(Cc2ccco2)CC1 — higher, 22.5%
- COc1ccc(Cl)cc1S(=O)(=O)N1CCN(CC(=O)C(C)(C)C)CC1 — higher, 7.95%
- COc1ccccc1CNC(=O)C1CCN(S(=O)(=O)c2ccc3c(c2)CC(C)N3C(=O)C2CC2)CC1 (stereo not drawn) — lower, -7.76%
- CN(C)S(=O)(=O)c1ccc(N2CCCC2)c(C(=O)Nc2cccc(F)c2)c1 — higher, -1.67%
- Cc1ccc(C(=O)NCCc2nnc(SCC(=O)Nc3cccc(C(=O)O)c3)n2C)cc1 — higher, 10.4%
- CC(CCc1ccccc1)NC(=O)COC(=O)c1ccc(F)cc1 (stereo not drawn) — higher, -4.51%
- CCOc1cccc(NC(=O)C2CCCN(S(=O)(=O)c3ccc(OC)cc3)C2)c1 (stereo not drawn) — higher, -5.07%
- COc1ccccc1CC(=O)Nc1ccc(S(=O)(=O)N2CCCC2)cc1 — higher, 4.84%
- Cc1cc(C)c(C#N)c(Nc2cccc(Br)c2)n1 — higher, 6.8%
- CC(C)C[C@@H](NC(=O)[C@H]1CCCN1C(=O)Cc1ccccc1)C(N)=O (PhAc-[dP]-[dL]-NH2) — higher, 21.3%
- CC(C)CCN(C(=O)c1csnn1)C(C(=O)NC1CCCC1)c1ccccc1 (stereo not drawn) — higher, 13.6%
- COc1cccc(Cn2cc(/C=N/NC(=O)c3cc(O)cc(O)c3)c3ccccc32)c1 — lower, -18.5%
- COc1ccc(/C=N/NC(=O)c2cccc(C(F)(F)F)c2)cc1 — lower, -22%
- O=C(NC1Cc2ccccc2C1)c1cc(COc2cccc(C(F)(F)F)c2)on1 — higher, 24%
- S=c1[nH]nc(COc2ccccc2)n1-c1ccccc1 — higher, 21.2%
- Cc1ccc(OCc2n[nH]c(=S)n2-c2ccccc2)cc1 — higher, 5.12%
- Cc1ccc(-c2n[nH]c(=S)n2/N=C/c2cc3c(cc2[N+](=O)[O-])OCO3)cc1 — lower, -22.6%
- CCc1n[nH]c(=S)n1/N=C/c1c[nH]c2ccc(Br)cc12 — higher, 11.4%

For `N#C/C(=C/c1ccc(N2CCOCC2)o1)C(=O)N1CCOCC1`, the Potency was 56.2 µM (active).
For `Cc1ccc(NS(=O)(=O)c2ccc(N/N=C/c3ccccc3OCC(=O)O)c([N+](=O)[O-])c2)c(C)c1`, the Potency was 79.4 µM (active).
For `O=C(NCc1ccc(Cl)cc1)c1cc2c(nc3sccn32)s1`, the Potency was 50.1 µM (active).
In the case of `NC(=O)c1c(Nc2nc3c(F)cccc3s2)sc2c1CCCC2`, the Potency is reported as 44.7 µM (active).
`COc1ccc(-c2cc3nc(C)c(CCC(=O)NC(C)CCc4ccco4)c(C)n3n2)c(OC)c1` (stereo not drawn) was tested, and the Potency was 79.4 µM (active).
In the case of `O=C(CN1CCN(S(=O)(=O)c2cc(Cl)ccc2Cl)CC1)c1ccc(O)c(O)c1`, the Potency is reported as 50.1 µM (active).
For `O=C1CCC(=O)N(O)CCCCCNC(=O)CCC(=O)N(O)CCCCCNC(=O)CCC(=O)N(O)CCCCCN1`, the Potency was 89.1 µM (active).
In the case of `CCN(CC(=O)Nc1ccc(S(=O)(=O)N2CCCC2)cc1)CC(=O)Nc1cccc(OC)c1`, the Potency is reported as 79.4 µM (active).
`O=C(Cn1cc(/C=N/NC(=O)c2cccc(C(F)(F)F)c2)c2ccccc21)Nc1ccc(F)cc1` was tested, and the Potency was 20 µM (active).
With `O=[N+]([O-])c1ccccc1/C=N/n1c(COc2ccccc2)n[nH]c1=S` the Potency was 56.2 µM (active).
`Fc1ccc(/C=N/n2c(COc3ccccc3)n[nH]c2=S)cc1` was tested, and the Potency was 56.2 µM (active).
